Source: PubChem BioAssay AID1845227 (National Center for Advancing Translational Sciences (NCATS), 2023)
Inconclusive results are not listed. A call without a number means that no potency is given here. Activity calls are given as the source filed them. The call rests on the fitted dose curve; in most records, active means well fitted inhibition curve with a large enough effect; inconclusive means small, poorly fitted or top-dose-only effect; inactive means no such curve, though single readings can be large or run the other way.

Each compound was assayed against Luciferin 4-monooxygenase (Photinus pyralis) (UniProt P08659) (assay: Confirmatory firefly luciferase (FLuc) qHTS assay for identification of artifact compounds). Conditions: purified FLuc enzyme, luminescence, 5 min; series mostly up to 38.9 µM.
Procedure, shortened: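 Compounds were preincubated 15 min at room temperature with 10 uM D-luciferin and 10 uM ATP in Tris acetate pH 7.6. 10 nM Photinus pyralis luciferase was then added, and luminescence was read after 5 min.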
Potency means the concentration at half of the fitted maximal effect.

Compound | Potency
CCc1ccc(S(=O)(=O)c2nnn3c2nc(N2CCOCC2)c2sccc23)cc1 | inactive
O=S(=O)(Nc1cccc2cccnc12)c1ccccc1 | inactive
O=C(Nc1nnc(-c2ccncc2)s1)Nc1cccc2ccccc12 | inactive
O=C=Nc1ccc(Cc2ccc(N=C=O)cc2)cc1 | inactive
COc1ccc(C2Nc3ccccc3C(=O)N2Cc2ccccc2)cc1Oc1ccc(NC(C)=O)cc1 (stereo not drawn) | inactive
COc1ccc(NC(=O)Cc2noc3ccc(C)cc23)cc1Cl | inactive
COc1ccc(C(=O)Nc2ccc3oc(-c4cccnc4)nc3c2)cc1 | inactive
COc1ccc(-c2ccc(=O)n(CC(=O)Nc3ccc(OC)c(OC)c3)n2)cc1 | inactive
C[C@@H]1OC(OC2C(OC3CC[C@@]4(C)C5CC=C6C7CC(C)(C)CC[C@@]7(C(=O)O)CCC6(C)C5(C)CCC4[C@]3(C)CO)OCC(O)C2O)C(O)C(O)C1O (stereo partly drawn) | inactive
Nc1ncnc2c1ncn2[C@@H]1O[C@H](COP(=O)(O)OP(=O)(O)OC[C@H]2OC(O)[C@H](O)[C@@H]2O)[C@@H](O)[C@H]1O (stereo partly drawn) | inactive
Cc1ccc(-c2nc(S(=O)(=O)c3ccc(C)cc3)c(N3CCCCC3)o2)cc1 | inactive
CCC(CC)c1nn2c(=O)cc(COc3ccc(NC(=O)c4ccccc4C)cc3)nc2s1 | inactive
Cc1ccc(-n2nnnc2CNC(=O)C(C)C)cc1C | inactive
O=C(c1ccc2c(c1)N(Cc1ccccc1)C(=O)c1ccccc1S2(=O)=O)N1CCN(c2ccccc2)CC1 | inactive
CC(=O)c1ccc(NS(=O)(=O)c2ccc(-c3cc(C)no3)s2)cc1 | inactive
COc1ccc(OC(=O)c2nc(SCc3ccccc3C)ncc2Cl)cc1 | inactive
CCCCNS(=O)(=O)c1ccc2nc(-c3cccnc3)cc(C(=O)NCCC)c2c1 | inactive

Compound | Potency
Cc1ccc(-c2nc(S(=O)(=O)c3ccc(Cl)cc3)c(N3CCCCC3)o2)cc1 | inactive
COc1ccc(C2N(Cc3ccccc3)C(=O)c3ccccc3N2C)cc1COc1ccc(NC(C)=O)cc1 (stereo not drawn) | inactive
COc1cc(=O)n2c(c1C(=O)N(C)Cc1nccs1)CCN(Cc1cc(C)cc(C)c1)CC2 | inactive
c1cc(CNc2ccnc(-c3ccc4c(c3)OCO4)n2)ccn1 | inactive
COc1ccc(-n2c(=O)c3ccc(C(=O)NCc4ccc(C)cc4)cc3n(Cc3ccc(Cl)cc3)c2=O)cc1 | inactive
C[C@H](NC(c1ccc(F)cc1)c1ccc2cccnc2c1O)c1ccccc1 (stereo partly drawn) | inactive
CCCc1nn2cc(-c3ccc(C)c(C)c3)nc2s1 | 770 nM (active)
CCOC(=O)c1c(C)[nH]c(C)c1S(=O)(=O)N1CCC(C(=O)NCc2ccc(OC)cc2)CC1 | inactive
Cc1c(Cl)cccc1NC(=O)c1cccc(NC(=O)N2CCSc3ncccc32)c1 | inactive
Cc1ccc(OC(C)C(=O)NCC2(N3CCOCC3)CCCCC2)cc1C (stereo not drawn) | inactive
COc1ccc(NC(=O)C(C)n2nc(-c3cc(C)ccc3C)c3c(c2=O)CCCC3)cc1 (stereo not drawn) | inactive
Cc1ccccc1CNC(=O)C(C)N(c1ccccc1)S(C)(=O)=O (stereo not drawn) | inactive
CC(C)(C)C(=O)OCC(=O)[C@H]1CC[C@H]2[C@@H]3CCC4=CC(=O)CC[C@]4(C)[C@H]3CC[C@]12C | inactive
COc1cccc(-c2nnc(Nc3nc4ccc(OC)cc4s3)o2)c1 | inactive
CCCS(=O)(=O)N1CC(=O)N(c2ccc(C)cc2C)C(C)(C(=O)NC2CCCCCC2)C1 (stereo not drawn) | inactive
O=C(Nc1cc(Cl)ccc1Cl)c1cc(S(=O)(=O)NCCc2ccccc2)ccc1F | inactive
